From the supplement of paper PMC10981050
Counter-ions that a name gives are not always drawn.

These compounds were tested on MOLM14 (assay: cell viability relative to vehicle control; higher = less cytotoxic). Conditions: 10 µM; SRSF2 genotype: SRSF2 wt/wt.
How it was run: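 Each screen used CRISPR-edited mutant and wild-type clones from four leukaemia lines. Compounds were acoustically dispensed at a single 10 µM dose, and CellTiter-Glo luminescence was read after 48 h with the supernatant first removed. Viability was analysed in Genedata Screener and given as percent of the on-plate vehicle control.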

| Structure (SMILES) | cell viability [%] |
| --- | --- |
| O=C(CCc1ccc(O)cc1)c1c(O)cc(O[C@@H]2O[C@H](CO)[C@@H](O)[C@H](O)[C@H]2O)cc1O [Trilobatin] | 98.9 |
| CC(C)n1nc(-c2ccc3oc(N)nc3c2)c2c(N)ncnc21 | 15.8 |
| COc1ccc(COc2ccc(Cc3cnc(N)nc3N)cc2OC)cc1 | 88.3 |
| COc1cc(O)c(C(=O)Nc2nc(C(=O)NCCN(C(C)C)C(C)C)cs2)cc1OC [Acotiamide hydrochloride] | 98.8 |
| CC(=O)N1C[C@H](O)C[C@H]1C(=O)O [Oxaceprol] | 102 |
| C/C=C(/C)C(=O)O[C@H]1[C@@H](OC(=O)CC(C)C)c2c(ccc3ccc(=O)oc23)OC1(C)C [Praeruptorin E] | 76.3 |
| CC(C)[C@H](O)C(=O)N[C@@H](C)C(=O)N[C@@H]1C(=O)N(C)CCc2ccccc21 | 105 |
| O=C(O)C1=CO[C@@H](O[C@@H]2O[C@H](CO)[C@@H](O)[C@H](O)[C@H]2O)[C@@H]2C(CO)=CC[C@H]12 [Geniposidic acid] | 91.6 |
| NC(=O)[C@@H]1CC[C@@H]2CN1C(=O)N2OS(=O)(=O)O [Avibactam sodium] | 111 |
| Oc1cc(O)c2c(c1)OC(c1ccc(O)c(O)c1)C(OC1(c3ccc(O)c(O)c3)Oc3cc(O)cc(O)c3C(O)C1O)C2 (stereo not given) [Proanthocyanidins] | 102 |
| CC(=O)OCC(=O)[C@@]1(O)[C@H](C)C[C@H]2[C@@H]3CCC4=CC(=O)C=C[C@]4(C)[C@@]3(F)[C@@H](O)C[C@@]21C [Dexamethasone acetate] | 95.5 |
| CCNC1(C(N)=O)CCN(c2ncnc3c2nc(-c2ccccc2Cl)n3-c2ccc(Cl)cc2)CC1 | 84.3 |
| COc1cc(Cc2cnc(N)nc2N)cc(OC)c1OC [Trimethoprim] | 104 |
| CCOC(=O)CC(=O)N1CCSC1COc1ccccc1OC (stereo not given) [Moguisteine] | 105 |
| O=C(O)C=CCCCCCCCO [Royal jelly acid] | 102 |
| COc1cc2c(cc1O)CC[n+]1cc3c(OC)c(OC)ccc3cc1-2 [Jatrorrhizine chloride] | 90.5 |
| CC(C)(C)S(=O)(=O)c1ccc2nccc(Nc3n[nH]c4ccc(F)cc34)c2c1 | 95.6 |
| Nc1c(Br)cc(Br)cc1CN[C@H]1CC[C@H](O)CC1 [Ambroxol HCl] | 107 |
| CN(C)CCCCC(=O)Nc1ccc(NC(=S)NC(=O)c2ccc(C(C)(C)C)cc2)cc1 [Tenovin-6] | 0.76 |
| Nc1nc2n[nH]nc2c(=O)[nH]1 [Azaguanine-8] | 86.6 |

| Structure (SMILES) | cell viability [%] |
| --- | --- |
| OCCOCCN1CCN(C(c2ccccc2)c2ccc(Cl)cc2)CC1 (stereo not given) [Hydroxyzine 2HCl] | 95 |
| c1cc2c(c3c1C[C@H]1c4cc5c(cc4CCN1C3)OCO5)OCO2 [Stylopine hydrochloride] | 94 |
| COc1c(-c2ccc3cc(NS(C)(=O)=O)ccc3c2)cc(-n2ccc(=O)[nH]c2=O)cc1C(C)(C)C [S5402 Dasabuvir(ABT-333).cdx] | 97.3 |
| OC[C@H]1O[C@@H](n2cnc3c(O)nc(O)nc32)[C@H](O)[C@@H]1O [Xanthosine] | 98.5 |
| CCOc1ccccc1N=Nc1c(C)[nH]n(-c2nc(-c3ccccc3)cs2)c1=O | 95.9 |
| Cc1ccc([C@@H]2O[C@H](CO)[C@@H](O)[C@H](O)[C@H]2O)cc1Cc1ccc(-c2ccc(F)cc2)s1 [Canagliflozin] | 102 |
| O=S1(=O)CCN(CN2CCS(=O)(=O)NC2)CN1 [Taurolidine] | 105 |
| CC(=O)OCC(=O)[C@@]1(O)CC[C@H]2[C@@H]3CCC4=CC(=O)CC[C@]4(C)[C@@]3(F)[C@@H](O)C[C@@]21C [Fludrocortisone acetate] | 102 |
| CCCCC(CC)COC(=O)C=Cc1ccc(OC)cc1 (stereo not given) [Octinoxate] | 108 |
| NC(=O)c1ccc(-c2nc(-c3ccc4c(c3)OCCO4)c(-c3ccccn3)[nH]2)cc1 | 97.6 |
| Cc1cc(-c2cc(C)c(NCCCS(=O)(=O)O)c(C)c2)cc(C)c1N | 108 |
| Cc1cn(-c2cc(NC(=O)c3ccc(C)c(Nc4nccc(-c5cnccn5)n4)c3)cc(C(F)(F)F)c2)cn1 [Radotinib] | 100 |
| O=c1c2ccccc2oc2ccccc12 [Xanthone (Genicide)] | 108 |
| Nc1nc2c(ncn2COCCO)c(=O)[nH]1 [Acyclovir (Aciclovir)] | 99.1 |
| CC(=O)O[C@]1(C(C)=O)CC[C@H]2[C@@H]3C[C@H](C)C4=CC(=O)CC[C@]4(C)[C@H]3CC[C@@]21C [Medroxyprogesterone acetate] | 102 |
| COC(=O)C[C@](O)(CCCC(C)(C)O)C(=O)O[C@@H]1C(OC)=C[C@]23CCCN2CCc2cc4c(cc2[C@H]13)OCO4 [Homoharringtonine] | 1.06 |
| Cc1cc(C)c(-c2csc(NC(=O)c3ccccc3)n2)c(C)c1 | 40.5 |
| C=C1CCC[C@]2(C)C[C@]3(O)OC(=O)C(C)=C3C[C@@H]12 [Atractylenolide III] | 99 |
| C[C@@H]1C[C@H]2[C@@H]3CCC4=CC(=O)C=C[C@]4(C)[C@@]3(Cl)[C@@H](O)C[C@]2(C)[C@@]1(OC(=O)c1ccco1)C(=O)CCl [Mometasone furoate] | 79 |
| CC(=O)O[C@]1(C(C)=O)CC[C@H]2[C@@H]3CCC4=CC(=O)CCC4=C3[C@@H](c3ccc(N(C)C)cc3)C[C@@]21C [Ulipristal acetate] | 93.6 |
